An excerpt weighted towards active compounds, which were near 7.3% of everything screened.
FLuc modulator = qHTS profiling assay for firefly luciferase inhibitor/activator using purifed enzyme and Km concentrations of substrates (counterscreen for miR-21 project); purified FLuc, Km substrates, luminescence inhibition; 360,000 compounds, 6.9% hits; Potency, µM (top dose mostly 57.5 µM), without a hit: at the highest dose activity change, negative = inhibition, usual class: inhibitors; AID 588342, 2011;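 note: plate controls were vehicle for no effect and reference inhibitor for full effect; nearly all actives have a fitted effect of over 55% in size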
Target sequence (P08659 whole entry, looked up): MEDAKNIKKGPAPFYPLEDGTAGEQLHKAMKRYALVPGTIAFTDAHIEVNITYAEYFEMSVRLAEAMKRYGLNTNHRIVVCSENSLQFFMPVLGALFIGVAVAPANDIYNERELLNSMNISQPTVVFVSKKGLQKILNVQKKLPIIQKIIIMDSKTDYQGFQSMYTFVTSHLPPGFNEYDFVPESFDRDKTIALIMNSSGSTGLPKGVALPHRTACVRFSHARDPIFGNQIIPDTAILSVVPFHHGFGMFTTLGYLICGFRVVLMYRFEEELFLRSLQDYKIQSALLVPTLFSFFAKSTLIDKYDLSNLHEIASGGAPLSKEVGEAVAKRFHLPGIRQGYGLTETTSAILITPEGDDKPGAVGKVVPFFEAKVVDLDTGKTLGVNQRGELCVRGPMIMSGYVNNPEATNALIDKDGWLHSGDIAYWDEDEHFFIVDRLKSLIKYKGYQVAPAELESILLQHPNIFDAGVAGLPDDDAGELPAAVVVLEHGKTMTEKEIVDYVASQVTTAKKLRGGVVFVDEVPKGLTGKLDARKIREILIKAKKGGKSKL
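Purified P. pyralis luciferase (10nM final) with 10uM D-luciferin and 10uM ATP (Km levels) in 50mM Tris acetate pH 7.5, 10mM Mg acetate, 0.01% Tween-20, 0.05% BSA; qHTS 6-point titration, ~60 µM downward; luminescence read.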
ELG1 genotoxic = qHTS screen for small molecules that induce genotoxicity in human embryonic kidney (HEK293T) cells expressing luciferase-tagged ELG1; HEK293T ELG1-luciferase reporter, luminescence, 16 h; Potency, µM (series often up to 46 µM), for inactives: top-dose activity change, positive = activation, hits mostly activators; 330,000 compounds, 1.3% hits; AID 504466, 2011; note: % of control where 0% means no effect; nearly all actives have a fitted effect of over 60% in size
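Luminescence read-out: rising ELG1-luciferase signal, reflecting elevated ELG1 protein under genetic stress, flags genotoxic compounds. Cells were treated for 16 hr at 37 °C before ONE-Glo detection.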
p53 reactivation = qHTS assay for re-activators of p53 using a Luc reporter. H1299 p53-A138V BP100-luciferase reporter, luminescence, 24 h. 320,000 compounds, 0.063% hits. AID 504706, 2011. Potency, µM (titrated, usually from 92.2 µM), for inactives: top-dose activity change, positive = activation, most hits filed as activators; note: % of control where 0% means no effect; nearly all actives have a fitted effect of over 45% in size
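p53-null H1299 cells stably carrying temperature-sensitive p53-A138V and a BP100-luciferase reporter were pinned with compounds (4-point, 1:5 series) and held 24 hrs at 37 deg C. Luminescence was read 10 min after detection reagent.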
NPC1 prom act = qHTS Assay for NPC1 Promoter Activators; Huh7 NPC1 promoter luciferase reporter, 24 h; Potency, µM (highest dose often 9.22 µM), inactives show top-dose activation, usual class: activators; 320,000 compounds, 2.4% hits; AID 485313, 2010; note: % of control where 0% means no effect; nearly all actives have a fitted effect of over 60% in size
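Compounds in DMSO were transferred onto Huh7 NPC1-luciferase reporter cells pre-incubated 2 h; after 24 h at 37 °C, Amplite reagent was dispensed and luminescence recorded 10 min later.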
Rab9 promoter act = qHTS Assay for Rab9 Promoter Activators; AID 485297, 2010; Potency, µM (titrated, usually from 9.22 µM), without a hit: top-dose activation, negative = inhibition, usual class: activators; 320,000 compounds, 2.8% hits; Huh7 Rab9 promoter-luciferase reporter, luminescence, 24 h; note: % of control where 0% means no effect; nearly all actives have a fitted effect of over 60% in size
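Luminescence from Amplite-detected luciferase (10 minutes, ambient) reports Rab9 promoter activation. Before that, stable Rab9-luciferase Huh7 cells (1500/well, reduced-serum OP-MEM I plus 10% FBS) were exposed to compound for 24 hours at 37C.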
SMN2 splice enh = qHTS Assay for Enhancers of SMN2 Splice Variant Expression | HEK293 SMN2-luciferase splicing reporter, luminescence, 30-36 h | Potency, µM (doses to about 46.1 µM), for inactives: top-dose activity change, positive = activation, hits mostly activators | 210,000 compounds, 2.8% hits; note: % of control where 0% means no effect; nearly all actives have a fitted effect of over 55% in size
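HEK293 cells carry an SMN2 […]–luciferase reporter in which exon 7 inclusion puts luciferase in frame. Cells were plated 10-12 h before compound addition, then incubated 30-36 h at 37C. ONE-Glo luminescence was read; sodium butyrate at 4.5 mM final served as control.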
* hit, by the source's call; ? = inconclusive; nt = no result shown; [ ] = dose if it differs, or a comment. Calls come from the whole dose curve; as a rule, active = well fitted curve in the direction sought with a large enough effect; inconclusive = small, poorly fitted or top-dose-only effect, or another doubt; inactive = no such curve, though single readings can be large; an effect the other way counts as inactive or inconclusive. Potency is the fitted concentration of half-maximal effect.

SMILES	FLuc modulator	ELG1 genotoxic	p53 reactivation	NPC1 prom act	Rab9 promoter act	SMN2 splice enh
CCOC(=O)c1cc2ccc3ccccc3c2s1	5.36µM*	?	25.1µM*	?	?	?
O=Cc1ccccc1OCCOc1ccccc1C=O	23.9µM*	?	?	0.2%	2.7%	?
Cc1nc(SCc2nc3cc(Cl)c(F)cc3[nH]2)c2oc3ccccc3c2n1	nt	-5.8%	-4.5%	nt	nt	nt
O=C(Cn1c(=O)c2sccc2n(CC(=O)Nc2ccc(Cl)cc2Cl)c1=O)NCCc1ccccc1	-1.8%	nt	nt	nt	nt	-1.6%
CC(=O)c1ccc2c3c(cccc13)C(=O)N(CCc1ccccc1)C2=O	10.7µM*	-4.0%	10.9%	3.98µM*	3.98µM*	nt
COc1ccc(NC(=O)CN2C(=O)NC(c3ccccc3)(c3ccccc3)C2=O)cc1	21.3µM*	-2.6%	1.9%	-2.7%	-2.4%	nt
Cn1cccc1/C=C1\SC(=Nc2cccc(O)c2)NC1=O	12µM*	?	11.9%	11.6%	?	nt
CCOC(=O)c1c(C)[nH]c(C)c1S(=O)(=O)NCC(=O)Nc1ccc(C)c(N(C)C)c1	5.5%	nt	nt	nt	nt	nt
Cc1ccc(CCNC(=O)c2ccc3nc(N4CCC(C)CC4)sc3c2)cc1	-14.1%	nt	nt	nt	nt	0.1%
O=C(CCc1nc2ccccc2c(=O)[nH]1)Nc1nnc(SCc2ccc(Cl)cc2)s1	0.9%	6.4%	5.5%	-3.5%	-3.9%	nt
Cc1ccc(SCC(=O)c2cc(C)c(O)c(C)c2)cc1	?	13.5%	27.1%	12.7%	15.4%	nt
CC(C)Cn1c(=O)c2sccc2n2c(CCCC(=O)N3CCN(c4ccc(F)cc4)CC3)nnc12	-2.0%	nt	nt	nt	nt	nt
Cc1ccc(OCC(=O)Nc2ccc(F)cc2)cc1C	19µM*	?	?	-2.1%	-2.0%	6.1%
NCCNc1ncnc2ccc(Cl)cc12	nt	nt	nt	nt	nt	-4.7%[9.22 µM]
Cc1ccc(-c2nc(NC(=O)CSc3ncnc4sc5c(c34)CCC(C)C5)ns2)cc1 (stereo unspecified)	-2.1%	nt	nt	nt	nt	-2.6%
CN(C)S(=O)(=O)c1cccc(C(=O)NCCc2ccccc2)c1	7.57µM*	11.6%	?	0.794µM*	1.41µM*	11.2µM*
CCOC(C)(C)C	nt	nt	nt	nt	nt	2.4%
O=C(COc1ccc2cc(-c3ccccc3)c(=O)oc2c1)NCC1CCC(C(=O)O)CC1 (stereo unspecified)	6.01µM*	9.2%	18.2%	-1.4%	2.4%	nt
O=C1C(=O)c2ccccc2C(O)=C1Cc1ccccc1	nt	nt	nt	nt	nt	-4.9%[9.22 µM]
O=C(c1csnn1)N1CCC2(CCN(Cc3cc(C(F)(F)F)cc(C(F)(F)F)c3)CC2)CC1	nt	nt	nt	nt	nt	-13.4%
CC(C)c1ccc(COc2ccc(C(=O)N3CCOCC3)cc2)cc1	?	7.3%	-1.0%	-3.6%	-4.0%	-24.9%
CC1=NN(c2ccccc2)C(=O)C1C=Nc1ccc(N(C)C)cc1 (stereo unspecified)	?	0.9%	?	10.6%	-2.9%	nt
CC(C)c1cc(C(=O)NC2CCCCC2)no1	16.9µM*	?	?	?	?	11.2µM*
O=C(Nc1ccccn1)c1ccc(S(=O)(=O)N2CCCCC2)cc1	13.5µM*	9.2µM*	9.2%	?	?	nt
CCn1c(=O)cc(SCC(=O)N2CCN(C(=O)c3ccco3)CC2)c2ccccc21	-1.8%	?	-13.4%	-2.1%	-2.1%	?
SMILES	FLuc modulator	ELG1 genotoxic	p53 reactivation	NPC1 prom act	Rab9 promoter act	SMN2 splice enh
O=C(/C=C/NNC(=O)c1ccccc1)c1ccccc1	?	?	13.3%	5.2%	-0.7%	1.0%
COc1ccc(OC)c(NC(=O)CN(C)S(=O)(=O)c2ccc3[nH]c4c(c3c2)CCCC4)c1	-0.2%	nt	nt	nt	nt	nt
CCOc1ccc(N2C(=O)c3ccccc3C2O)cc1 (stereo unspecified)	12µM*	9.2µM*	?	3.16µM*	?	12.6µM*
Cn1cnnc1SCC(=O)Nc1ccc(N2CCCCC2)cc1	13.5µM*	7.9%	?	16.6%	15.1%	nt
Cc1cc2oc(C(=O)N(Cc3ccc(N(C)C)cc3)CC3CCCO3)c(C)c2cc1Cl (stereo unspecified)	-0.2%	nt	nt	nt	nt	0.6%
O=C(NN=C1C2CC3CC(C2)CC1C3)c1cccs1	-17.9%	?	?	1.2%	1.0%	2.2%
O=C(CN1C(=O)c2ccccc2S1(=O)=O)c1ccc(OC(F)F)cc1	12µM*	-12.4%	-26.0%	-18.1%	-21.4%	nt
O=C(Cn1cc(SCc2ccc(C(F)(F)F)cc2)c2ccccc21)N1CCCCC1	-14.2%	nt	nt	nt	nt	nt
CNC(=O)c1c(NC(=O)C2=COCCO2)sc2c1CCC(C)C2 (stereo unspecified)	2.69µM*	13.8%	-2.9%	-1.3%	20.3%	nt
CC(C)[C@@H](CC(=O)N[C@@H]1CCCC[C@H]1C(=O)N[C@H](CC(=O)N[C@@H](CCC(=O)O)CC(=O)O)Cc1ccccc1)NC(=O)C[C@H](Cc1c[nH]c2ccccc12)NC(=O)[C@@H]1CCCC[C@H]1N	nt	nt	nt	nt	nt	-2.6%
Cc1[nH]c(=O)[nH]c(=O)c1NS(=O)(=O)c1ccccc1	5.3%	-1.0%	4.6%	-0.4%	-4.8%	-0.8%
CCOC(=O)C(=O)N1CCN(c2nc(-c3ccc(Cl)cc3)cs2)CC1	?	-0.3%	nt	1.0%	15.4%	nt
COc1cccc(NC(=O)c2ncc(Cl)c(Cl)c2Cl)c1	5.36µM*	-2.8%	?	13.5%	4.4%	25.9%
COC(=O)c1ccc(CSc2nc3c(cnn3-c3ccc(C)c(C)c3)c(=O)[nH]2)o1	4.6%	8.1%	-9.2%	0.3%	-1.0%	-0.6%
Nc1nc2ccccc2n1C(=O)CCc1ccccc1	?	2.31µM*	19.3%	?	?	10µM*
Cn1c(O)c(N=NC(=O)c2cc(-c3cccs3)nc3ccccc23)c2ccccc21	2.69µM*	-8.8%	12.4%	2.7%	-1.8%	-26.5%
CCc1ccc2oc(-c3cccc(N)c3)nc2c1	0.239µM*	?	22.5%	0.562µM*	1.58µM*	6.31µM*
CC(=O)Nc1nc2c(C)cc(NC(=O)C3CCCCC3)cc2s1	nt	?	15.4%	2.24µM*	1.78µM*	nt
CC(C)(C)c1ccc(-c2nnc(N)s2)cc1	1.9µM*	?	12.4%	1.41µM*	1.41µM*	nt
O=C(O)C1CCCN1C(=O)C1CCN(S(=O)(=O)c2cccc(C(F)(F)F)c2)CC1 (stereo unspecified)	1.0%	-0.8%	-2.5%	-2.0%	-1.5%	nt
Cc1ccc(NC(=O)C(=O)Nc2ccc(C)cn2)nc1	-14.6%	?	3.3%	27.1%	?	22.4%
Cc1ccc(N=Cc2c(O)ccc3ccccc23)cc1F	?	0.2%	7.1%	4.5%	4.1%	18.8%
